PubChem BioAssay (NCI)
This is part of a sample that, as a whole, favours compounds with a hit. Of some 83,000 tested, about 20% had one in any assay.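 Growth was measured after 48 h exposure to one concentration of compound in 96-well plates. Values under 10 count as active.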 Values without a mark were called inactive. Calls of active or inactive are those of the source.

Tests used:
Experiment in all cases: NCI-60 one-dose screen, 48 h (100 = growth as untreated, 0 = no growth, -100 = all killed)
Conditions in all cases: 10 µM unless noted
[1] = test system: HCT-15 colon
[2] = test system: HT29 colon
[3] = test system: SNB-75 CNS
[4] = test system: SNB-19 CNS
[5] = test system: PC-3 prostate
[6] = test system: SK-MEL-5 melanoma
[7] = test system: UACC-62 melanoma
[8] = test system: LOX IMVI melanoma
[9] = test system: SK-MEL-28 melanoma
[10] = test system: SK-MEL-2 melanoma
[11] = test system: EKVX NSCLC
[12] = test system: SN12C renal
[13] = test system: UO-31 renal
[14] = test system: TK-10 renal
[15] = test system: ACHN renal
[16] = test system: A498 renal
[17] = test system: CCRF-CEM leukemia
[18] = test system: MOLT-4 leukemia
[19] = test system: U251 CNS
[20] = test system: CAKI-1 renal

Row | Structure (SMILES) | growth [1] | growth [2] [%] | growth [3] | growth [4] [%] | growth [5] | growth [6] | growth [7] | growth [8] | growth [9] | growth [10] | growth [11] [%] | growth [12] | growth [13] | growth [14] | growth [15] | growth [16] | growth [17] | growth [18] | growth [19] [%] | growth [20]
1 | Cc1c(Cl)cccc1S(=O)(=O)Nc1ccc2c(c1)C(=O)N(C1CCC(=O)NC1=O)C2=O (stereo not given) | 24% | 105 | 77.4% | 82.9 | 95.4% | 100% | 98.4% | 122% | 97.8% | 107% | 91.2 | 89.4% | 44% | 75.2% | 108% | 91.1% | 25.5% | 3.6% (active) |  | 
2 | O=S(=O)(Nc1cccc2ccccc12)c1ccc(-c2cnc(C3CC3)o2)cc1 | 14.3% | 16.8 |  | 38.8 | 16.5% | 7.66% (active) | 37.2% |  | 57.7% | 72.3% | 43.1 | 34.3% | 43.5% | 92.6% | 36.9% |  | 17.6% | 21.8% | 23.8 | 29.9%
3 | C=CCn1c(SCC(=O)Nc2ccc(C(=O)/C=C/c3ccc(Br)cc3)cc2)nnc1-c1c[nH]c2ccccc12 | 93.4% | 94.1 | 95.4% | 89.1 | 68% | 72.3% | 64.6% | 49% | 97.1% | 93.4% | 82.2 | 81.1% | 59.7% | 95.9% | 87.8% | 88.9% | 83% | 66.3% |  | 
4 | Cc1ccc(NC(=O)c2ccc(CN3CCOCC3)c(C(F)(F)F)c2)cc1Oc1ccc(-c2[nH]nc3ncnc(N)c23)cc1 | 40.5% |  | 112% | 95.5 | 43.4% | 16.3% | 19.4% | 59.1% | 47.8% | 59.6% | 65.6 | 82.3% | 54.6% | 80% | 58.2% | 87.3% | 47.8% | 46.3% | 66.9 | 39.2%
5 | Nc1ncc(-c2ccc3ncnc(Nc4cccc(Cl)c4F)c3c2)cn1 | 56.4% | 78.9 | 53.2% | 59.4 | 61% | 63.6% | 38.9% | 77.4% | 65.2% | 95.3% | 11.7 | 50.9% | 34.6% | -2.85% (active) | 25.3% | -10.7% (active) | 65.6% | 72.3% |  | 38%
6 | COc1cc2oc(-c3cccc(NC(=O)c4cc(N)ccc4Cl)c3)cc(=O)c2c(OC)c1OC | 85.7% | 110 | 101% | 100 | 97.9% | 75.3% | 94.4% | 87.1% | 108% | 110% | 91.4 | 100% | 80.9% | 98.3% | 95% | 82.6% | 64.9% | 72.8% |  | 87.9%
7 | COc1c(N2CC3CCCNC3C2)c(F)cc2c(=O)c(C(=O)N/N=C/c3ccc(Br)cc3)cn(C3CC3)c12 (stereo not given) | 1.76% (active) | 13.6 | 103% | 88.3 | 65.1% | 84% | 43% | -73.5% (active) | 86.2% | 100% | 90.4 | 78.8% | 60.5% | 121% | 89.2% | 74.3% | 55.3% | 54.9% |  | 
8 | CCN(CC)c1cn(-c2ccc(S(N)(=O)=O)cc2)nn1 | 105% | 97.9 | 83% | 102 | 101% | 104% | 94.9% | 106% | 105% | 109% | 105 | 105% | 91.8% | 103% | 106% | 83.4% | 106% | 97.7% |  | 93.9%
9 | CCn1c(SCC(=O)Nc2cccc(C(=O)/C=C/c3ccccc3Cl)c2)nc2ccccc2c1=O | 55.2% | 67.1 | 89.5% | 82.3 | 75.4% | 93.5% | 79.9% | 27.6% | 98.3% | 110% | 85.8 | 88.4% | 68% | 125% | 97% | 94% | 77.8% | 93.2% |  | 84.6%
10 | CCO/C=N/C1=C(C#N)C(c2ccc(F)cc2)c2sc3c(CC)cccc3c2O1 (stereo not given) | 12.6% | 10.1 | 3.71% (active) | 21.4 | 13.6% | 26.6% | 16.1% | 14.7% | 61% | 42.7% | 49 | 22.9% | 32.2% | 63.9% | 28.4% | -3.45% (active) | 13.1% | 19.8% |  | 36.4%
11 | N#C/C(=C\c1ccc(-c2ccc(Cl)cc2Cl)o1)c1ccc(F)cc1 | 94.5% | 96.4 | 77.6% | 96.7 | 87.8% | 95.7% | 71.2% | 87.6% | 102% |  | 87.4 | 98.6% | 81.5% | 138% | 89.9% |  | 93.7% | 93.8% |  | 68.8%
12 | COc1cc(-c2nn(C(C)(C)C)cc2-c2ccnc(NCCCNS(=O)(=O)c3ccc(C)cc3)n2)ccc1Cl | 80.5% | 78.3 | 54.7% | 100 |  | 83.1% | 68.3% | 72.7% | 101% | 87.4% | 46.1 | 60.8% | 44% | 65.2% | 89.6% | 30.9% |  |  |  | 27.4%
13 | C[C@@H](Nc1c(C#N)cnc2ccc(-c3cnc(Cl)c(NS(C)(=O)=O)c3)cc12)c1ccccc1 | 10.2% | 11.6 | -30% (active) | 15.7 |  | -82.8% (active) | -12% (active) | -24.6% (active) | 5.72% (active) | -29.4% (active) |  | 9.48% (active) | 4.15% (active) | -17.9% (active) | 8.09% (active) | -49.8% (active) | 2.97% (active) | -35.6% (active) |  | -18.4% (active)
14 | COc1cc(/C=C/C(=O)c2ccc(NC(=O)CSc3nnc(-c4ccc(-c5nc6ccc(Cl)cc6[nH]5)cc4)o3)cc2)cc(OC)c1OC | 53.7% | 106 | 88.4% | 89 | 92.2% | 94.1% | 74.2% | 88.6% | 88.3% | 99.2% | 103 | 104% | 86% | 136% | 96.7% |  | 85.9% |  |  | 91.2%
15 | O=S(=O)(Nc1ccc2c(c1)OCO2)c1ccc(-c2cnc(C3CC3)o2)cc1 | 20.3% | 14 |  | 38.1 | 37.9% | 30% | 33.2% |  | 51.2% | 53.5% | 43.2 | 36.8% | 45.5% | 73.8% | 43.6% |  | 27% | 31.5% | 27.4 | 40.8%
16 | CCO/C=N/C1=C(C#N)C(c2ccc(OC)cc2)c2sc3c(C)cccc3c2O1 (stereo not given) | 18.2% | 10 | 28.2% | 28.3 | 9.28% (active) | 39.5% | 17.3% | 34.8% | 55.7% | 36.5% | 39.9 | 25.2% | 34.3% | 78.5% | 37.6% | -15.6% (active) | -2.18% (active) | 16.4% |  | 33.3%
17 | C=C1CC[C@@H]2[C@]3(C)COC(c4ccccc4)O[C@@H]3CC[C@@]2(C)[C@@H]1C/C=C1/C(=O)OC[C@H]1O (stereo not given in full) | 65.5% | 54.8 | 100% | 97 | 82.4% | 94.7% | 85.7% | 33.8% | 107% |  | 100 | 79.9% | 75.7% | 109% | 100% |  | 9.03% (active) | 84% |  | 83.7%
18 | Clc1ccc(N/N=c2/oc3ccccc3cc2-c2cc3ccccc3[nH]2)cc1 | 59.4% | 69.2 |  | 85.4 | 63.9% | 82.5% | 73.9% |  | 97.7% | 108% | 70.2 | 70.9% | 49.7% | 145% | 49.7% |  | 79.7% | 69.6% | 80.2 | 58.4%
19 | COc1ccc(S(=O)(=O)NCCCNc2nccc(-c3[nH]c(-c4ccccc4)nc3-c3ccc(Cl)c(O)c3)n2)cc1 | 93.7% | 73.8 | 108% | 105 |  | 56.9% | 18.1% | 56.9% | 23.5% | 15.4% | 113 | 84.2% | 116% | 126% | 96.2% | 116% | 40.3% | 51.2% |  | 102%
